# From PubChem BioAssay AID1159580 (chemical genetic matrix, 2015)
# Several values for one entry are separate records, joined by “and”; a condition that tells them apart may be missing. Equal values may be shown once. Hit rate of the full screen: of about 5,500 compounds, about 2,000 (36%) were called active. Another 18% or so got no clear call; they are omitted. No stated cut-off is given here; in the data, active means normalized growth mostly below about 0.91 (no sharp cut-off); inconclusive means no clear call, values can overlap the other calls; inactive means mostly above about 0.92. The list shows a part of the results. Where a structure was tested more than once in an assay, its records may differ in their call.
# Test: chemical genetic growth profiling, strain panel (AID 1159580);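 further: tested at 20 µM; growth read once vehicle control cultures reached saturation at 30 °C; 1 = growth at the plate median or of vehicle wells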
# Conditions: growth OD
smiles,measurement,setting,value
COc1ccccc1N1CCNCC1,normalized growth,"S. cerevisiae deletion strains, locus YAL013W, strain DEP1, stronger effect = lower value",1.01 (inactive) and 0.975 (inactive)
same,normalized growth,"S. cerevisiae deletion strains, locus YAL040C, strain CLN3, stronger effect = lower value",0.965 (inactive)
same,normalized growth,"S. cerevisiae deletion strains, locus YBR021W, strain FUR4, stronger effect = lower value",1.01 (inactive)
same,normalized growth,"S. cerevisiae deletion strains, locus YBR229C, strain ROT2, stronger effect = lower value",1.01 (inactive)
same,normalized growth,"S. cerevisiae deletion strains, locus YCL029C, strain bik1, stronger effect = lower value",1.03 (inactive)
same,normalized growth,"S. cerevisiae deletion strains, locus YCL061C, strain MRC1 (second series), stronger effect = lower value",0.993 (inactive)
same,normalized growth,"S. cerevisiae deletion strains, locus YDL035C, strain GPR1, stronger effect = lower value",1.01 (inactive)
same,normalized growth,"S. cerevisiae deletion strains, locus YDL074C, strain BRE1, stronger effect = lower value",1.01 (inactive)
same,normalized growth,"S. cerevisiae deletion strains, locus YDL101C, strain DUN1, stronger effect = lower value",1 (inactive)
same,normalized growth,"S. cerevisiae deletion strains, locus YDL134C, strain PPH21, stronger effect = lower value",1.01 (inactive)
same,normalized growth,"S. cerevisiae deletion strains, locus YDL185W, strain tfp1, stronger effect = lower value",1.03 (inactive)
same,normalized growth,"S. cerevisiae deletion strains, locus YDL192W, strain arf1, stronger effect = lower value",1.03 (inactive)
same,normalized growth,"S. cerevisiae deletion strains, locus YDR101C, strain arx1, stronger effect = lower value",1.02 (inactive)
same,normalized growth,"S. cerevisiae deletion strains, locus YDR150W, strain NUM1, stronger effect = lower value",1 (inactive) and 0.996 (inactive)
same,normalized growth,"S. cerevisiae deletion strains, locus YDR162C, strain NBP2, stronger effect = lower value",1.01 (inactive)
same,normalized growth,"S. cerevisiae deletion strains, locus YDR318W, strain mcm21, stronger effect = lower value",1.03 (inactive)
same,normalized growth,"S. cerevisiae deletion strains, locus YDR363W, strain ESC2, stronger effect = lower value",0.962 (inactive)
same,normalized growth,"S. cerevisiae deletion strains, locus YDR388W, stronger effect = lower value",1.03 (inactive)
same,normalized growth,"S. cerevisiae deletion strains, locus YDR502C, strain sam2, stronger effect = lower value",1.02 (inactive)
same,normalized growth,"S. cerevisiae deletion strains, locus YEL061C, strain CIN8, stronger effect = lower value",1.01 (inactive)
same,normalized growth,"S. cerevisiae deletion strains, locus YER002W, strain NOP16, stronger effect = lower value",0.99 (inactive)
same,normalized growth,"S. cerevisiae deletion strains, locus YER110C, stronger effect = lower value",1.03 (inactive)
same,normalized growth,"S. cerevisiae deletion strains, locus YER155C, strain BEM2, stronger effect = lower value",1.01 (inactive)
same,normalized growth,"S. cerevisiae deletion strains, locus YER167W, strain BCK2, stronger effect = lower value",1.03 (inactive)
same,normalized growth,"S. cerevisiae deletion strains, locus YGL078C, strain dbp3, stronger effect = lower value",1.02 (inactive)
same,normalized growth,"S. cerevisiae deletion strains, locus YGL086W, strain mad1, stronger effect = lower value",1.02 (inactive)
same,normalized growth,"S. cerevisiae deletion strains, locus YGL248W, strain PDE1, stronger effect = lower value",1.01 (inactive)
same,normalized growth,"S. cerevisiae deletion strains, locus YGR078C, strain PAC10, stronger effect = lower value",1 (inactive)
same,normalized growth,"S. cerevisiae deletion strains, locus YGR135W, strain pre9, stronger effect = lower value",1.02 (inactive)
same,normalized growth,"S. cerevisiae deletion strains, locus YGR229C, strain SMI1, stronger effect = lower value",0.999 (inactive)
same,normalized growth,"S. cerevisiae deletion strains, locus YGR252W, strain gcn5, stronger effect = lower value",1.05 (inactive)
same,normalized growth,"S. cerevisiae deletion strains, locus YHR030C, strain SLT2, stronger effect = lower value",0.999 (inactive)
same,normalized growth,"S. cerevisiae deletion strains, locus YHR079C, strain IRE1 (second series), stronger effect = lower value",1.03 (inactive)
same,normalized growth,"S. cerevisiae deletion strains, locus YHR094C, strain hxt1, stronger effect = lower value",1.03 (inactive)
same,normalized growth,"S. cerevisiae deletion strains, locus YHR129C, strain ARP1, stronger effect = lower value",1 (inactive)
same,normalized growth,"S. cerevisiae deletion strains, locus YHR200W, strain rpn10, stronger effect = lower value",1.03 (inactive)
same,normalized growth,"S. cerevisiae deletion strains, locus YIL066C, strain RNR3, stronger effect = lower value",1.01 (inactive)
same,normalized growth,"S. cerevisiae deletion strains, locus YIL073C, strain SPO22, stronger effect = lower value",1.12 (inactive)
same,normalized growth,"S. cerevisiae deletion strains, locus YIL125W, strain kgd1, stronger effect = lower value",1.02 (inactive)
same,normalized growth,"S. cerevisiae deletion strains, locus YIR030C, strain dcg1, stronger effect = lower value",1.04 (inactive)
same,normalized growth,"S. cerevisiae deletion strains, locus YJL095W, strain BCK1, stronger effect = lower value",1 (inactive)
same,normalized growth,"S. cerevisiae deletion strains, locus YJL134W, strain LCB3, stronger effect = lower value",0.999 (inactive)
same,normalized growth,"S. cerevisiae deletion strains, locus YJL168C, strain set2, stronger effect = lower value",1.04 (inactive)
same,normalized growth,"S. cerevisiae deletion strains, locus YJL187C, strain SWE1 (second series), stronger effect = lower value",1.01 (inactive)
same,normalized growth,"S. cerevisiae deletion strains, locus YJR043C, strain POL32, stronger effect = lower value",1.01 (inactive)
same,normalized growth,"S. cerevisiae deletion strains, locus YJR075W, strain HOC1, stronger effect = lower value",0.969 (inactive) and 0.984 (inactive)
same,normalized growth,"S. cerevisiae deletion strains, locus YKL009W, strain mrt4, stronger effect = lower value",0.986 (inactive)
same,normalized growth,"S. cerevisiae deletion strains, locus YKL068W, stronger effect = lower value",1.01 (inactive)
same,normalized growth,"S. cerevisiae deletion strains, locus YKL085W, strain MDH1 (second series), stronger effect = lower value",1.04 (inactive)
same,normalized growth,"S. cerevisiae deletion strains, locus YKL085W, strain MDH1, stronger effect = lower value",1.04 (inactive)
same,normalized growth,"S. cerevisiae deletion strains, locus YKL190W, strain CNB1, stronger effect = lower value",0.994 (inactive)
same,normalized growth,"S. cerevisiae deletion strains, locus YKR001C, strain vps1, stronger effect = lower value",1.04 (inactive)
same,normalized growth,"S. cerevisiae deletion strains, locus YLR039C, strain RIC1, stronger effect = lower value",1.05 (inactive)
same,normalized growth,"S. cerevisiae deletion strains, locus YLR058C, strain SHM2, stronger effect = lower value",1.01 (inactive)
same,normalized growth,"S. cerevisiae deletion strains, locus YLR102C, strain apc9, stronger effect = lower value",1.04 (inactive)
same,normalized growth,"S. cerevisiae deletion strains, locus YLR262C, strain YPT6, stronger effect = lower value",1.06 (inactive)
same,normalized growth,"S. cerevisiae deletion strains, locus YLR268W, strain sec22, stronger effect = lower value",1.02 (inactive)
same,normalized growth,"S. cerevisiae deletion strains, locus YLR330W, strain CHS5, stronger effect = lower value",1 (inactive)
same,normalized growth,"S. cerevisiae deletion strains, locus YLR342W, strain FKS1 (second series), stronger effect = lower value",1.01 (inactive)
same,normalized growth,"S. cerevisiae deletion strains, locus YLR371W, strain rom2, stronger effect = lower value",1.03 (inactive)
same,normalized growth,"S. cerevisiae deletion strains, locus YLR418C, strain cdc73, stronger effect = lower value",1.04 (inactive)
same,normalized growth,"S. cerevisiae deletion strains, locus YML016C, strain PPZ1, stronger effect = lower value",1.01 (inactive)
same,normalized growth,"S. cerevisiae deletion strains, locus YML032C, strain rad52, stronger effect = lower value",1.03 (inactive)
same,normalized growth,"S. cerevisiae deletion strains, locus YML124C, strain tub3, stronger effect = lower value",1.02 (inactive)
same,normalized growth,"S. cerevisiae deletion strains, locus YMR078C, strain ctf18, stronger effect = lower value",1.04 (inactive)
same,normalized growth,"S. cerevisiae deletion strains, locus YMR223W, strain ubp8, stronger effect = lower value",1.03 (inactive)
same,normalized growth,"S. cerevisiae deletion strains, locus YMR263W, strain SAP30, stronger effect = lower value",0.997 (inactive) and 0.985 (inactive)
same,normalized growth,"S. cerevisiae deletion strains, locus YMR307W, strain GAS1, stronger effect = lower value",0.992 (inactive) and 1 (inactive)
same,normalized growth,"S. cerevisiae deletion strains, locus YNL067W, strain RPL9B, stronger effect = lower value",1 (inactive)
same,normalized growth,"S. cerevisiae deletion strains, locus YNL128W, strain TEP1, stronger effect = lower value",1.01 (inactive)
same,normalized growth,"S. cerevisiae deletion strains, locus YNL153C, strain GIM3, stronger effect = lower value",0.987 (inactive) and 1.27 [resistant] (active)
same,normalized growth,"S. cerevisiae deletion strains, locus YNL175C, strain NOP13, stronger effect = lower value",0.992 (inactive)
same,normalized growth,"S. cerevisiae deletion strains, locus YNL197C, strain WHI3, stronger effect = lower value",1.02 (inactive)
same,normalized growth,"S. cerevisiae deletion strains, locus YNL224C, strain SQS1, stronger effect = lower value",0.994 (inactive)
same,normalized growth,"S. cerevisiae deletion strains, locus YNL233W, strain BNI4, stronger effect = lower value",1.02 (inactive)
same,normalized growth,"S. cerevisiae deletion strains, locus YNL250W, strain rad50, stronger effect = lower value",1.05 (inactive)
same,normalized growth,"S. cerevisiae deletion strains, locus YNL271C, strain bni1, stronger effect = lower value",1.04 (inactive)
same,normalized growth,"S. cerevisiae deletion strains, locus YNL298W, strain CLA4, stronger effect = lower value",1.05 (inactive)
same,normalized growth,"S. cerevisiae deletion strains, locus YNL307C, strain MCK1, stronger effect = lower value",1.05 (inactive)
same,normalized growth,"S. cerevisiae deletion strains, locus YNL322C, strain KRE1, stronger effect = lower value",1.01 (inactive) and 0.972 (inactive)
same,normalized growth,"S. cerevisiae deletion strains, locus YNR052C, strain pop2, stronger effect = lower value",1.03 (inactive)
same,normalized growth,"S. cerevisiae deletion strains, locus YOL006C, strain TOP1, stronger effect = lower value",0.997 (inactive)
same,normalized growth,"S. cerevisiae deletion strains, locus YOL012C, strain htz1",0.807 (inactive)
same,normalized growth,"S. cerevisiae deletion strains, locus YOL147C, strain pex11, stronger effect = lower value",1.02 (inactive)
same,normalized growth,"S. cerevisiae deletion strains, locus YOR061W, strain CKA2, stronger effect = lower value",1.01 (inactive)
same,normalized growth,"S. cerevisiae deletion strains, locus YOR069W, strain VPS5, stronger effect = lower value",0.997 (inactive)
same,normalized growth,"S. cerevisiae deletion strains, locus YOR083W, strain WHI5 (second series), stronger effect = lower value",1 (inactive)
same,normalized growth,"S. cerevisiae deletion strains, locus YOR136W, strain idh2, stronger effect = lower value",1.03 (inactive)
same,normalized growth,"S. cerevisiae deletion strains, locus YOR144C, strain elg1, stronger effect = lower value",1.03 (inactive)
same,normalized growth,"S. cerevisiae deletion strains, locus YOR184W, strain ser1, stronger effect = lower value",1.05 (inactive)
same,normalized growth,"S. cerevisiae deletion strains, locus YOR316C, strain cot1, stronger effect = lower value",1.03 (inactive)
same,normalized growth,"S. cerevisiae deletion strains, locus YPL055C, strain LGE1, stronger effect = lower value",1.03 (inactive) and 0.983 (inactive)
same,normalized growth,"S. cerevisiae deletion strains, locus YPL241C, strain CIN2, stronger effect = lower value",1.01 (inactive)
same,normalized growth,"S. cerevisiae deletion strains, locus YPR119W, strain clb2, stronger effect = lower value",1.02 (inactive)
same,normalized growth,"S. cerevisiae deletion strains, locus YPR141C, strain kar3, stronger effect = lower value",1.03 (inactive)
same,normalized growth,"S. cerevisiae deletion strains, locus YPR163C, strain tif3, stronger effect = lower value",1.03 (inactive)
same,normalized growth,"S. cerevisiae deletion strains, locus YPR167C, strain met16, stronger effect = lower value",1.03 (inactive)
same,normalized growth,"S. cerevisiae deletion strains, strain wtn01, stronger effect = lower value",1.01 (inactive)
same,normalized growth,"S. cerevisiae strains, strain wild type, stronger effect = lower value",1.01 (inactive)
